Results reported in PubChem BioAssay (Tox21).
Inconclusive results are not listed. The source made the active and inactive calls. Unless noted, calls follow the shape of the dose curve; as a rule, active = well fitted curve in the direction sought with a large enough effect in the repeat runs; inconclusive = weak or mixed curves; inactive = no such curve, though single readings can be large; an effect the other way counts as inactive or inconclusive.

Columns and labels:
[1] = target: Progesterone receptor (Homo sapiens) (UniProt P06401); assay: qHTS assay to identify small molecule agonists of the progesterone receptor (PR) signaling pathway (AID 1346784; calls by dose curve; also: nearly all actives have a fitted effect of over 30% in size)
Outline: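 Seed PR-UAS-bla HEK 293T cells (2% charcoal-stripped FBS), incubate 6 hr at 37C; add compounds in DMSO, 16 hr at 37C; add LiveBLAzer B/G substrate, 2 hr RT; read fluorescence intensity.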

[2] = qHTS assay to identify small molecule antagonists of the progesterone receptor (PR) signaling pathway - cell viability counter screen (AID 1346798); also: nearly all actives have a fitted effect of over 50% in size; also: potency is read from the fitted curve at half-maximal effect; as to activity change, negative = cytotoxicity: series mostly up to about 92 µM
Outline: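 Measures cytotoxicity in parallel with the PR antagonist reporter read: HEK293T PR-UAS-bla cells get compound and R5020 for 16 hr, and remaining viable cells are quantified by CellTiter-Glo luminescence.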

[3] = qHTS assay to identify small molecule agonists of the progesterone receptor (PR) signaling pathway - cell viability counter screen (AID 1346799; calls by dose curve; also: nearly all actives have a fitted effect of over 45% in size; also: potency is read from the fitted curve at half-maximal effect)
Outline: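 Using the same plates as the PR reporter screen, HEK293T PR-UAS-bla cells received compounds for 16 hr at 37C and were then lysed with CellTiter-Glo; luminescence was read 30 min later at room temperature.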

[4] = qHTS assay to identify small molecule antagonists of the TGF-beta/Smad signaling pathway - cell viability counter screen (AID 1346824); also: nearly all actives have a fitted effect of over 50% in size; also: potency is read from the fitted curve at half-maximal effect
Outline: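 SBE-bla HEK 293T cells, incubated overnight, then compound plus 0.25 ng/mL TGF-beta1 (stock added) for 5 hr at 37 C. Viability was read in the same wells by CellTiter-Glo luminescence after 30 min at room temperature.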

[5] = qHTS assay to identify small molecule agonists of the TGF-beta/Smad signaling pathway - cell viability counter screen (AID 1346829); also: nearly all actives have a fitted effect of over 45% in size; also: potency is read from the fitted curve at half-maximal effect; as to activity change, negative = cytotoxicity: top concentration of the series differs between compounds
Outline: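 CellTiter-Glo luminescence readout; SBE-bla HEK 293T cells, overnight plating, compound 5 hr at 37 C/5% CO2, then bla substrate 2 hr RT, then CellTiter-Glo 30 min RT.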

[6] = qHTS assay to identify small molecule agonists of the TGF-beta/Smad signaling pathway (AID 1346859; active = well fitted activation curve with a large enough effect in the signal ratio in the repeat runs, not every such curve was filed as active; the % refers to the signal ratio; also: series mostly up to about 77 µM)
Outline: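 Beta-lactamase reporter activity downstream of Smad binding elements was measured in stably transfected HEK 293T cells; compounds were incubated for 5 hr, substrate for 2 hr at room temperature.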

[7] = target: Thyrotropin-releasing hormone receptor (Homo sapiens) (UniProt P34981); assay: qHTS assay to identify small molecule antagonists of the thyrotropin-releasing hormone receptor (TRHR) signaling pathway (AID 1346877; active = well fitted inhibition curve with a large enough effect in the repeat runs, not every such curve was filed as active; also: series mostly up to about 51 µM)
Outline: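 Kinetic fluorescence (3 min, 1 s resolution) following stimulation with TRH at 1 nM final; HEK293 cells bearing human TRHR; 5 min compound preincubation at RT; concentration-response over 15 points, triplicates.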

[8] = target: Thyrotropin-releasing hormone receptor (Homo sapiens) (UniProt P34981); assay: qHTS assay to identify small molecule agonists of the thyrotropin-releasing hormone receptor (TRHR) signaling pathway (AID 1346891; calls by dose curve;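 also: HEK293 cells expressing TRHR with calcium dye readout; series mostly up to about 58 µM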)
Outline: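 Overnight-plated (18 h, 37 °C, 5% CO2) TRHR-Hek293 cells; 2 h calcium dye at 37 °C; compound in DMSO; 3-min kinetic fluorescence read.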

[9] = Human pregnane X receptor (PXR) small molecule agonists, qHTS cell viability counter screen (AID 1346977); also: nearly all actives have a fitted effect of over 50% in size; also: potency is read from the fitted curve at half-maximal effect
Outline: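 After a 5hr pre-incubation, PXR-Luc HepG2 cells received compounds plus positive control in DMSO and were kept 24hr at 37C. Cell viability was quantified by fluorescence from CellTiter-Fluor added for the final hour.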

[10] = Caspase-3/7 induction in HepG2 cells by small molecules, qHTS assay (AID 1346978); also: nearly all actives have a fitted effect of over 15% in size; also: potency is read from the fitted curve at half-maximal effect
Outline: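 Wild-type HepG2 cells, 2,000/well, settled 5 hr at 37 C and 5% CO2, then compound-treated for 17 hr; caspase-3/7 activity read by luminescent Caspase-Glo 3/7 after 30 min at room temperature.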

[11] = Caspase-3/7 induction in CHO-K1 cells by small molecules, qHTS cell viability counter screen (AID 1346979); also: nearly all actives have a fitted effect of over 35% in size; also: potency is read from the fitted curve at half-maximal effect
Outline: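 Multiplexed with Caspase-Glo 3/7 in CHO-K1 cells, this counter screen added CellTiter-Fluor after 16hr of compound exposure and recorded fluorescence 1hr later.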

[12] = Caspase-3/7 induction in CHO-K1 cells by small molecules, qHTS assay (AID 1346980); also: nearly all actives have a fitted effect of over 15% in size; also: potency is read from the fitted curve at half-maximal effect
Outline: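 Wild-type CHO-K1 cells exposed to compounds for 17hr at 37 C, 5% CO2. Caspase-3/7 activity then measured by Caspase-Glo 3/7 luminescence after 30min at room temperature.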

[13] = Caspase-3/7 induction in HepG2 cells by small molecules, qHTS cell viability counter screen (AID 1346981); also: nearly all actives have a fitted effect of over 30% in size; also: potency is read from the fitted curve at half-maximal effect; as to activity change, negative = cytotoxicity: series mostly up to about 92 µM
Outline: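 In this quantitative HTS counter screen, compounds delivered in DMSO were left on unmodified HepG2 cells for 16 hr at 37 C. Viability was then determined fluorometrically with CellTiter-Fluor, in parallel with caspase-3/7 induction in the same wells.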

[14] = target: Nuclear receptor subfamily 1 group I member 2 (Homo sapiens) (UniProt O75469); assay: Human pregnane X receptor (PXR) small molecule agonists, qHTS assay (AID 1346982); also: nearly all actives have a fitted effect of over 35% in size; also: potency is read from the fitted curve at half-maximal effect
Outline: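 Reporter HepG2 cells expressing PXR-Luc are cultured in charcoal-stripped FBS (5%), treated with compounds for 24 hr at 37 C, and assayed by ONE-Glo luminescence after 30 min at room temperature.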

[15] = target: Nuclear receptor subfamily 1 group I member 2 (Rattus norvegicus) (UniProt Q9R1A7); assay: Rat pregnane X receptor (rPXR) activation by small molecules, qHTS assay (AID 1346983); settings: rPXR luciferase reporter cells, One-Glo luminescence, 24 h; max activation: active compounds read high; also: nearly all actives have a fitted effect of over 20% in size
Outline: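 Cell-based rPXR activation assay: rPXR cells, 2,000 per well, rested 5hr at 37 C, then exposed to compounds in DMSO for 24 hr at 37 C. Luciferase activity read by One-Glo luminescence after 30 min at room temperature.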

[16] = target: Nuclear receptor subfamily 1 group I member 2 (Homo sapiens) (UniProt O75469); assay: CYP3A4 induction through human pregnane X receptor (PXR) by small molecules, qHTS assay (AID 1346984); also: nearly all actives have a fitted effect of over 40% in size; also: potency is read from the fitted curve at half-maximal effect
Outline: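 Induction measured in HepG2-based DPX-2 cells co-expressing human PXR and a CYP3A4 promoter-driven luciferase. After a 24-hour compound exposure, cells received CYP3A4 luciferin substrate at 3uM final for 3 hours, and light output was then recorded.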

[17] = target: Nuclear receptor subfamily 1 group I member 2 (Homo sapiens) (UniProt O75469); assay: Human pregnane X receptor (PXR) activation by small molecules, qHTS assay (AID 1346985); also: nearly all actives have a fitted effect of over 40% in size; also: potency is read from the fitted curve at half-maximal effect
Outline: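 DPX-2 cells (HepG2 co-transfected with a PXR response element and a CYP3A4-promoter luciferase construct) were seeded at 2,000 per well, rested 5 hr at 37C, then exposed to DMSO-dissolved compounds for 24 hr. Activation was read as luciferase luminescence.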

[18] = target: Cytochrome P450 2D6 (Homo sapiens) (UniProt P10635); assay: Cytochrome P450 Family 2 Subfamily D Member 6 (CYP2D6) small molecule antagonists: luciferase reporter qHTS assay (AID 1671196); also: nearly all actives have a fitted effect of over 50% in size; also: potency is read from the fitted curve at half-maximal effect
Outline: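 Test chemicals meet CYP2D6 plus proluciferin substrate (10 min, RT); NADPH regenerating solution then drives turnover for 1 h. Detection reagent halts the reaction; luminescence measured after 20 min.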

[19] = target: Cytochrome P450 2C19 (Homo sapiens) (UniProt P33261); assay: Cytochrome P450 Family 2 Subfamily C Member 19 (CYP2C19) small molecule antagonists: luciferase reporter qHTS assay (AID 1671197); also: nearly all actives have a fitted effect of over 65% in size; also: potency is read from the fitted curve at half-maximal effect
Outline: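 Enzyme-substrate mix with proluciferin substrate (P450-Glo CYP2C19 system) preincubated with compounds 10 min at room temperature; NADPH regeneration solution added, 37C for 1 h; detection reagent stops reaction, luminescence read after 20 min. Ketoconazole positive control.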

[20] = target: Progesterone receptor (Homo sapiens) (UniProt P06401); assay: qHTS assay to identify small molecule antagonists of the progesterone receptor (PR) signaling pathway (AID 1346795; active = well fitted inhibition curve with a large enough effect in the signal ratio in the repeat runs, not every such curve was filed as active; the % refers to the signal ratio; also: potency is read from the fitted curve at half-maximal effect)
Outline: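 Screening used a GripTite HEK293T line with PR-responsive UAS-beta-lactamase. Cells were challenged with compound in the presence of 1 nM R5020 final for 16 hr at 37C; B/G FRET substrate, 2 hr room temperature, fluorescence.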
% is scaled to controls: 0 for no effect and ±100 for the full control effect.

Sequence of Thyrotropin-releasing hormone receptor (Homo sapiens) (P34981 whole entry, looked up): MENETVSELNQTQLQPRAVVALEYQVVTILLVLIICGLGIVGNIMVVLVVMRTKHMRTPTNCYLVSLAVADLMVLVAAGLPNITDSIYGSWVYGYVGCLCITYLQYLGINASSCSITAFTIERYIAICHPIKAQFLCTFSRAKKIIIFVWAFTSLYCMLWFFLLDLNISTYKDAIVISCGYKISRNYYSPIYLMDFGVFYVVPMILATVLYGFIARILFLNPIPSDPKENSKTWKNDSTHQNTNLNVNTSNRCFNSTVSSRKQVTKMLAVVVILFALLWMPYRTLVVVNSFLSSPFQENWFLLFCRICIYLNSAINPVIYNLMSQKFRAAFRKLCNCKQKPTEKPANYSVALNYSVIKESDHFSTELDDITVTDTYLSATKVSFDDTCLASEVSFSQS
Sequence of Cytochrome P450 2D6 (Homo sapiens) (P10635 whole entry, looked up): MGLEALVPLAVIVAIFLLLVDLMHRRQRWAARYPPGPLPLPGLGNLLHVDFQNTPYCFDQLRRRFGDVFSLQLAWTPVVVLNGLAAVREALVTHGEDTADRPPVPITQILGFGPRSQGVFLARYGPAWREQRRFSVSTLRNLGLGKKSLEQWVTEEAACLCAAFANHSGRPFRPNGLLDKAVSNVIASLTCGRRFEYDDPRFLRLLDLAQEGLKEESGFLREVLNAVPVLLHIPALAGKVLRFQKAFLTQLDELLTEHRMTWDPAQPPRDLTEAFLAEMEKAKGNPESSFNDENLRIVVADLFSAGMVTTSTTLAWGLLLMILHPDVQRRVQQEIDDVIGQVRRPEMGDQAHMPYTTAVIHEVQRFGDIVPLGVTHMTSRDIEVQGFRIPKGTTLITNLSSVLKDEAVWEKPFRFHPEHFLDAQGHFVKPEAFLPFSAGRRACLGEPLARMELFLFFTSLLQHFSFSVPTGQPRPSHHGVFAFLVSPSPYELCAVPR
Sequence of Progesterone receptor (Homo sapiens) (P06401 whole entry, looked up): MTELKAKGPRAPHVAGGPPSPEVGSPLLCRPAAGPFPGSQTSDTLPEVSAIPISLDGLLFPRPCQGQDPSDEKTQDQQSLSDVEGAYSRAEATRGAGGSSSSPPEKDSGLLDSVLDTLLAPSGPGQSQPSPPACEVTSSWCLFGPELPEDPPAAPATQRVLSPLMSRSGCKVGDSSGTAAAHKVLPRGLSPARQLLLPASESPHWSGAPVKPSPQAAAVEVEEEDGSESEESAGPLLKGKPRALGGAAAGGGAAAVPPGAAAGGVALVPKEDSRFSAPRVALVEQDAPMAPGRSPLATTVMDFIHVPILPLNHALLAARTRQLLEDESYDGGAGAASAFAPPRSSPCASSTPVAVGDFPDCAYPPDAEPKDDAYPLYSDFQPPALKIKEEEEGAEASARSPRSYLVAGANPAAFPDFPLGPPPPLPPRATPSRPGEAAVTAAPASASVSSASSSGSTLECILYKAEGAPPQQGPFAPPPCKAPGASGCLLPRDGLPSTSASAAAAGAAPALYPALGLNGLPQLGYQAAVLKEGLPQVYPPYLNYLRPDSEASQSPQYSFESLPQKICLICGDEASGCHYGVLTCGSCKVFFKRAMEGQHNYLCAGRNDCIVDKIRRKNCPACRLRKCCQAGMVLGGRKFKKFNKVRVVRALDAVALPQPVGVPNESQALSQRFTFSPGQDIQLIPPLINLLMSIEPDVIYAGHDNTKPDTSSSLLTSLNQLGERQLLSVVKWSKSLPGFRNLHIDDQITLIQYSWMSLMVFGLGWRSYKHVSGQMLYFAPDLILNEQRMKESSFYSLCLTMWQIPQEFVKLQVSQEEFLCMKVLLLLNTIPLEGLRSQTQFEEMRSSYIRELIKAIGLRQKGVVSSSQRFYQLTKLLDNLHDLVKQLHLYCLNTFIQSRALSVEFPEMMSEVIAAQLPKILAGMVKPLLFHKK
Sequence of Nuclear receptor subfamily 1 group I member 2 (Rattus norvegicus) (Q9R1A7 whole entry, looked up): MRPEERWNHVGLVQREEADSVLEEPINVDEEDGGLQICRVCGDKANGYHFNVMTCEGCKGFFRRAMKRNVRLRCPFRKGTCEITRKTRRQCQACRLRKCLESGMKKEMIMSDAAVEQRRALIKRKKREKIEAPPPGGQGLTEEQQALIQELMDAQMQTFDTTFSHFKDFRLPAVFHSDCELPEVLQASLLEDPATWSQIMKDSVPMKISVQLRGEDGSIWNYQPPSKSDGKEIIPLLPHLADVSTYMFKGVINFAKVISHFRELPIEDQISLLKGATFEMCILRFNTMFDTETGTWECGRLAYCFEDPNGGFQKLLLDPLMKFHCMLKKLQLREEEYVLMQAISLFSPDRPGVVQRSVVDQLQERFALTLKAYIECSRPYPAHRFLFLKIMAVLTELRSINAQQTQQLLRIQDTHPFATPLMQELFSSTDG
Sequence of Cytochrome P450 2C19 (Homo sapiens) (P33261 whole entry, looked up): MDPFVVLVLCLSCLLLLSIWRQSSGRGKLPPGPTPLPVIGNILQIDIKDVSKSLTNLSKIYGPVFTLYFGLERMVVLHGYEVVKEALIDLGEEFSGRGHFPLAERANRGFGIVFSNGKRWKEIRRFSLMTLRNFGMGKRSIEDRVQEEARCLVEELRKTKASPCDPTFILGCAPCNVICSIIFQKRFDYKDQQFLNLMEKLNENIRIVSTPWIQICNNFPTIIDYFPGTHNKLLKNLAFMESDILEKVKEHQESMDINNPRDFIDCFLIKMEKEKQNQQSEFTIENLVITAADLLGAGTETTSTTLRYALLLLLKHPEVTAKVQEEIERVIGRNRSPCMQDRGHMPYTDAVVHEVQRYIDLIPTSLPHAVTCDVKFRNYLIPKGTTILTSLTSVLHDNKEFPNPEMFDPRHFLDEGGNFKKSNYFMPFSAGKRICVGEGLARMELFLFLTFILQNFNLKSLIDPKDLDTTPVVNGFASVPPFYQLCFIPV
Sequence of Nuclear receptor subfamily 1 group I member 2 (Homo sapiens) (O75469 whole entry, looked up): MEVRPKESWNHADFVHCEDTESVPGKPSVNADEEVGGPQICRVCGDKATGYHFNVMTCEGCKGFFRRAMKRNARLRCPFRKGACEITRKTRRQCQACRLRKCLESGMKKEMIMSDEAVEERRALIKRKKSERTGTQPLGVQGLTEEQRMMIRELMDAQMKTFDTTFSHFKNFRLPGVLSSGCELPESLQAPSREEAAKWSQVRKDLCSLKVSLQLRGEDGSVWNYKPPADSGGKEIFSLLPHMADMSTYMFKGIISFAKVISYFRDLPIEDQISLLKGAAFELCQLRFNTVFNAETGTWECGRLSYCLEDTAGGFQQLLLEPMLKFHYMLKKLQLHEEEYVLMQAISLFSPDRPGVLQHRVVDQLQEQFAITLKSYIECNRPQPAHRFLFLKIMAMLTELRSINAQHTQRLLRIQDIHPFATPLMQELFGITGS

[O-][n+]1ccccc1SSc1cccc[n+]1[O-]
inactive: activation [1] -12.3% [at 19 µM] | viability change, negative = cytotoxic [4] -6.42% [at 15.8 µM] | activity change, negative = cytotoxicity [5] -3.22% [at 15.8 µM] | activation [6] -0.0146% [at 15.8 µM] | activity, negative = inhibition [7] -2.61% [at 10.5 µM] | activation [8] 5.02% [at 11.8 µM] | caspase-3/7 activation [12] -5.93% [at 19 µM] | activation [14] -49.4% [at 19 µM] | max activation [15] -9.36% | Potency [16]
active: Potency [2] 0.116 µM | Potency [3] 0.116 µM | Potency [9] 0.184 µM | Potency [10] 291 nM | Potency [11] 0.073 µM | Potency [13] 4.11 µM | Potency [17] 11.2 µM | Potency [18] 2.13 µM | Potency [19] 0.536 µM

CCCCCCC[N+](CC)(CC)CCCCc1ccc(Cl)cc1
active: Potency [18] 0.219 µM
inactive: Potency [1] | Potency [20] | Potency [4] | Potency [5] | Potency [7] | Potency [8] | Potency [9] | Potency [10] | Potency [12] | Potency [14] | max activation [15] -3.24% | Potency [16] | Potency [17] | Potency [19]

COCCCC/C(=N\OCCN)c1ccc(C(F)(F)F)cc1
active: Potency [18] 1.95 µM | Potency [19] 0.692 µM
inactive: Potency [1] | Potency [5] | Potency [6] | Potency [10] | Potency [11] | Potency [12] | Potency [13]

O=[N+]([O-])c1cc(Cl)c(Cl)c(Cl)c1Cl
active: Potency [11] 60.9 µM | Potency [14] 60.9 µM | Potency [19] 39.8 µM
inactive: Potency [1] | Potency [3] | Potency [4] | Potency [5] | Potency [7] | Potency [8] | Potency [10] | Potency [12] | Potency [13] | Potency [18]

S=c1[nH]c2ccccc2s1
active: Potency [11] 64.8 µM | Potency [18] 39.9 µM | Potency [19] 11.2 µM
inactive: Potency [1] | Potency [4] | Potency [5] | Potency [6] | Potency [7] | Potency [8] | Potency [10]

CCCN(CCC)C(=O)C(CCC(=O)OCCCN1CCN(CCOC(=O)Cc2c(C)n(C(=O)c3ccc(Cl)cc3)c3ccc(OC)cc23)CC1)NC(=O)c1ccccc1 (configuration not stated)
active: Potency [9] 18.8 µM | Potency [11] 26.6 µM | Potency [13] 26.6 µM | Potency [14] 10.6 µM | Potency [18] 27.5 µM | Potency [19] 8.71 µM
inactive: Potency [1] | Potency [3] | Potency [4] | Potency [5] | Potency [12]

C[n+]1ccn(Cc2ccccc2)c1
inactive: Potency [1] | Potency [5] | Potency [6] | Potency [7] | Potency [8] | Potency [10] | Potency [12] | Potency [13] | Potency [19]
active: Potency [14] 30.5 µM | Potency [18] 31.6 µM

Nc1ccccc1O
inactive: Potency [1] | Potency [4] | Potency [5] | Potency [6] | Potency [7] | Potency [8] | Potency [10] | Potency [12]
active: Potency [9] 60.3 µM | Potency [14] 13.5 µM | Potency [18] 31.3 µM | Potency [19] 19.7 µM

O=C1Cc2cc(CCN3CCN(c4nsc5ccccc45)CC3)c(Cl)cc2N1
active: Potency [19] 21.9 µM
inactive: Potency [20] | Potency [2] | Potency [3] | Potency [5] | Potency [6] | Potency [7] | Potency [8] | Potency [10] | Potency [12] | Potency [13] | max activation [15] -10.8% | Potency [17] | Potency [18]

CCC(CN)=C(c1ccccc1)c1ccccc1
active: Potency [18] 4.36 µM | Potency [19] 4.36 µM
inactive: Potency [1] | Potency [3] | Potency [4] | Potency [5] | Potency [6] | Potency [7] | Potency [8] | Potency [10] | Potency [12] | Potency [13]

Cc1cc2c(cc1C(F)(F)F)N(C(=O)Nc1ccc(Oc3cccnc3C)nc1)CC2
inactive: Potency [1] | Potency [3] | Potency [5] | Potency [10] | Potency [12]
active: Potency [9] 43.9 µM | Potency [11] 24.7 µM | Potency [13] 27.7 µM | Potency [14] 13.9 µM | Potency [18] 22.8 µM | Potency [19] 28.7 µM

O=S1(=O)CC(Cl)(Cl)C(Cl)(Cl)C1
active: Potency [20] 6.86 µM | Potency [2] 13.7 µM | Potency [3] 12.2 µM | Potency [9] 2.73 µM | Potency [11] 0.686 µM | Potency [12] 486 nM | Potency [13] 17.2 µM | Potency [14] 0.545 µM | Potency [19] 35.6 µM
inactive: Potency [7] | Potency [8] | Potency [10] | Potency [18]

CN1CCN(CCC(=O)N2c3ccccc3Sc3ccc(C(F)(F)F)cc32)CC1
active: Potency [20] 26.6 µM | Potency [2] 18.8 µM | Potency [3] 23.7 µM | Potency [9] 26.6 µM | Potency [11] 23.7 µM | Potency [13] 29.8 µM | Potency [16] 14.1 µM | Potency [17] 15.8 µM | Potency [18] 0.155 µM
inactive: Potency [4] | Potency [5] | Potency [6] | Potency [7] | Potency [8] | Potency [12] | Potency [14] | max activation [15] -0.926%

Oc1cc2ccccc2c2ccccc12
active: Potency [20] 6.11 µM | Potency [2] 6.86 µM | Potency [3] 12.2 µM | Potency [4] 11 µM | Potency [5] 5.49 µM | Potency [9] 13.7 µM | Potency [11] 15.4 µM | Potency [13] 13.7 µM | Potency [18] 2.24 µM | Potency [19] 1.12 µM
inactive: Potency [7] | Potency [8] | Potency [10] | Potency [12] | Potency [14]
